# Laboratory results taken from PubChem BioAssay (Tox21).
# Unmarked numbers belong to inactive results. Records with an inconclusive call do not appear. A call without a number means that no potency is given here. The source made the active and inactive calls. Unless noted, calls follow the shape of the dose curve; as a rule, active = well fitted curve in the direction sought with a large enough effect in the repeat runs; inconclusive = weak or mixed curves; inactive = no such curve, though single readings can be large; an effect the other way counts as inactive or inconclusive.
# What was measured:
# [1] = qHTS assay to identify small molecule agonists of the hypoxia (HIF-1) signaling pathway - cell viability counter screen (AID 1224844; calls by dose curve; also: nearly all actives have a fitted effect of over 50% in size; also: potency is read from the fitted curve at half-maximal effect)
# Summary of the method: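 Cytotoxicity measured by CellTiter-Glo ATP luminescence in the wells also read for beta-lactamase signal. Cells were HRE-bla ME-180 (2,000/well, 0.5% dialyzed FBS), exposed to compounds for 17 h at 37C.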
# [2] = qHTS assay to identify small molecule agonists of H2AX (AID 1224845; active = well fitted activation curve with a large enough effect in the signal ratio in the repeat runs, not every such curve was filed as active; the % refers to the signal ratio; also: potency is read from the fitted curve at half-maximal effect)
# Summary of the method: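 Wild-type CHO-K1 cells plated overnight, then exposed 3 hr at 37C to compounds at 15 concentrations (0.76% DMSO). Lysed, then HTRF anti-pH2AX(S139)-cryptate/anti-H2AX-d2 detection after 24 hr at room temperature; emissions 665 and 620 nm.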
# [3] = qHTS assay to identify small molecule agonists of the hypoxia (HIF-1) signaling pathway (AID 1224846; active = well fitted activation curve with a large enough effect in the signal ratio in the repeat runs, not every such curve was filed as active; the % refers to the signal ratio)
# Summary of the method: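 Compounds added to ME-180 cells carrying hypoxia-response-element beta-lactamase reporter (0.5% dialyzed FBS, 5 h preplating), 17 h at 37C; agonist activity detected by CCF4-AM B/G FRET read-out.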
# [4] = qHTS assay to identify small molecule agonists of H2AX - cell viability counter screen (AID 1224847; calls by dose curve; also: top concentration of the series differs between compounds; nearly all actives have a fitted effect of over 30% in size)
# Summary of the method: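 After overnight plating of 1000 CHO-K1 cells per well, a 15-concentration compound series was applied for 3 hr at 37C. Luminescence from CellTiter-Glo, read following 30 min at room temperature, reflected cell viability.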
# [5] = qHTS RealTime-Glo MT Cell Viability Assay in HepG2 cells - 24 hour (AID 1224867); also: nearly all actives have a fitted effect of over 50% in size
# Summary of the method: (§1)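 Cell number in HepG2 cultures estimated from NanoLuc luminescence generated by metabolic reduction of a prosubstrate by living cells. The homogeneous, nonlytic format allowed repeated reads at 0, 8, 16, 24, 32 and 40 h of compound exposure.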
# [6] = qHTS RealTime-Glo MT Cell Viability Assay in HEK293 cells - 32 hour (AID 1224868); also: nearly all actives have a fitted effect of over 50% in size; also: potency is read from the fitted curve at half-maximal effect
# Summary of the method: (§2)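 Homogeneous bioluminescent viability format in HEK293 cells (600 cells/well). Following 5 h at 37 C/5% CO2, 23 nL compound was pintooled; the signal was measured repeatedly during 40 h incubation.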
# [7] = qHTS RealTime-Glo MT Cell Viability Assay in HepG2 cells - 40 hour (AID 1224870); also: nearly all actives have a fitted effect of over 50% in size
# Summary of the method: (§3)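 HepG2 cells mixed with RealTime-Glo MT reagents (NanoLuc plus cell-permeant prosubstrate) were seeded at 600 cells/well, incubated 5 h at 37 C/5% CO2, then pinned with compounds in DMSO; nonlytic luminescence tracked viability during 40 h treatment.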
# [8] = A CellTox Green Cytotoxicity Assay to monitor cytotoxicity in HEK293 cells - 40 hour (AID 1224871); also: nearly all actives have a fitted effect of over 45% in size; also: potency is read from the fitted curve at half-maximal effect
# Summary of the method: (§4)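 Fluorescence from a DNA-binding dye excluded by viable cells was measured repeatedly in the same HEK293 wells (600 cells/well) during continuous compound exposure at 37 C. Each assay gives one read point: 0, 8, 16, 24, 32 or 40 h.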
# [9] = qHTS RealTime-Glo MT Cell Viability Assay in HEK293 cells - 16 hour (AID 1224872); also: nearly all actives have a fitted effect of over 50% in size; also: potency is read from the fitted curve at half-maximal effect
# Summary of the method: as §2
# [10] = qHTS RealTime-Glo MT Cell Viability Assay in HepG2 cells - 8 hour (AID 1224873); also: nearly all actives have a fitted effect of over 55% in size
# Summary of the method: as §3
# [11] = qHTS RealTime-Glo MT Cell Viability Assay in HEK293 cells - 40 hour (AID 1224874); conditions: RealTime-Glo luminescence; max response: active compounds read low; also: nearly all actives have a fitted effect of over 50% in size; also: potency is read from the fitted curve at half-maximal effect
# Summary of the method: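 Luminescence, which tracks viable cell number through reduction of the prosubstrate to a NanoLuc substrate, was read over continuous 37 C culture. Cells (600/well) were premixed with reagent and rested 5 h before 23 nL of compound in DMSO was pinned.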
# [12] = A CellTox Green Cytotoxicity Assay to monitor cytotoxicity in HEK293 cells - 24 hour (AID 1224875); also: nearly all actives have a fitted effect of over 45% in size
# Summary of the method: as §4
# [13] = A CellTox Green Cytotoxicity Assay to monitor cytotoxicity in HepG2 cells - 16 hour (AID 1224876); also: nearly all actives have a fitted effect of over 45% in size
# Summary of the method: (§5)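 Real-time cytotoxicity: fluorescence of a cell-impermeant cyanine dye binding DNA of dead HepG2 cells, measured repeatedly (0–40 h) during compound exposure at 37 C. Cells seeded 600/well with reagent, dosed after 5 h.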
# [14] = qHTS RealTime-Glo MT Cell Viability Assay in HepG2 cells - 32 hour (AID 1224877); also: nearly all actives have a fitted effect of over 55% in size
# Summary of the method: as §1
# [15] = A CellTox Green Cytotoxicity Assay to monitor cytotoxicity in HepG2 cells - 24 hour (AID 1224878); also: nearly all actives have a fitted effect of over 45% in size; also: potency is read from the fitted curve at half-maximal effect
# Summary of the method: as §5
# [16] = A CellTox Green Cytotoxicity Assay to monitor cytotoxicity in HepG2 cells - 40 hour (AID 1224879); also: nearly all actives have a fitted effect of over 40% in size; also: potency is read from the fitted curve at half-maximal effect
# Summary of the method: as §5
# [17] = qHTS assay to identify small molecule antagonists of the estrogen related receptor (ERR) signaling pathway from Tox21 library (AID 1224848); also: nearly all actives have a fitted effect of over 50% in size; also: potency is read from the fitted curve at half-maximal effect
# Summary of the method: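 Tox21 10K compounds in DMSO tested for ERR pathway antagonism in NTP's ERR cell line; 18 h, 37 C exposure; ONE-Glo luminescence.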
# [18] = qHTS assay to identify small molecule agonists of the estrogen related receptor (ERR) signaling pathway from Tox21 library (AID 1224849; calls by dose curve; also: nearly all actives have a fitted effect of over 15% in size); conditions: ERR reporter cell line, ONE-Glo luciferase, 18 h; at 92.4 µM (top of the series) unless noted
# Summary of the method: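 Luminescent agonist read-out (One-Glo, 30-minute room-temperature incubation) following 18-hour compound treatment at 37 C of the ERR cell line, which had been plated 6 hours before dosing.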
# [19] = A CellTox Green Cytotoxicity Assay to monitor cytotoxicity in HEK293 cells - 0 hour (AID 1224869); also: nearly all actives have a fitted effect of over 50% in size
# Summary of the method: as §4
SMILES,Potency [1],Potency [2],outcome [3],Potency [4],Potency [5],Potency [6],Potency [7],Potency [8],Potency [9],Potency [10],max response [11],Potency [12],Potency [13],Potency [14],Potency [15],Potency [16],Potency [17],"activity change, positive = activation [18]",Potency [19],Potency [11]
CC(C)C(=O)O,inactive,inactive,inactive,inactive,inactive,inactive,inactive,inactive,inactive,inactive,9.49%,inactive,inactive,inactive,inactive,inactive,–,–,–,–
COCCOC(=O)C1=C(C)NC(C)=C(C(=O)OC/C=C/c2ccccc2)C1c1cccc([N+](=O)[O-])c1 (stereo not given),inactive,inactive,–,–,–,–,inactive,inactive,inactive,–,–,inactive,inactive,–,inactive,inactive,7.5 µM (active),-61.8% [at 42.5 µM],inactive,–
Cc1ccc(S(=O)(=O)NC2CCCCC2)cc1,inactive,inactive,inactive,–,inactive,–,inactive,–,inactive,inactive,–,inactive,inactive,inactive,inactive,inactive,27.1 µM (active),-34.7%,inactive,–
Cc1ccc(S)cc1,inactive,–,inactive,inactive,inactive,inactive,inactive,inactive,inactive,inactive,4.48%,inactive,inactive,inactive,17.4 µM (active),17.4 µM (active),–,–,inactive,–
Cc1nc2ccccn2c(=O)c1CCN1CCC(C(=O)c2ccc(F)cc2)CC1,inactive,inactive,–,–,inactive,7.56 µM (active),inactive,inactive,4.77 µM (active),inactive,–,inactive,inactive,inactive,inactive,inactive,–,-25.4% [at 42.5 µM],inactive,8.49 µM (active)
O=C(Nc1ccccc1)Nc1ccccc1,inactive,inactive,inactive,–,inactive,–,inactive,–,–,inactive,–,inactive,inactive,inactive,inactive,inactive,inactive,28.3% (active),inactive,–
O=C(O)Cc1ccc(-c2ccccc2)cc1,inactive,inactive,–,inactive,inactive,–,inactive,–,inactive,inactive,10.5%,inactive,inactive,inactive,inactive,inactive,inactive,1.1% [at 42.5 µM],inactive,–
CCC(C(=O)OCCOCCN(CC)CC)c1ccccc1 (stereo not given),inactive,inactive,–,inactive,inactive,inactive,inactive,–,inactive,inactive,4.17%,inactive,inactive,inactive,inactive,inactive,–,–,inactive,–
NCC1CCCC(CN)C1 (stereo not given),inactive,–,inactive,inactive,inactive,inactive,inactive,–,inactive,inactive,-13.1%,inactive,inactive,inactive,inactive,inactive,inactive,-0.124%,inactive,–
O=Cc1c(Cl)cccc1Cl,inactive,–,inactive,inactive,inactive,inactive,inactive,inactive,inactive,inactive,-15.3%,inactive,inactive,inactive,inactive,inactive,inactive,3.9%,inactive,–
NC(=O)Cn1c(=O)cc(CCN2CCN(c3nccc4sccc34)CC2)c2ccc(F)cc21,inactive,inactive,–,–,–,43.6 µM (active),inactive,inactive,49 µM (active),–,–,inactive,inactive,–,inactive,inactive,54.5 µM (active),-34.9%,inactive,43.6 µM (active)
Nc1ccc(S(=O)(=O)O)cc1,inactive,inactive,–,–,inactive,inactive,inactive,inactive,inactive,inactive,0.165%,inactive,inactive,inactive,inactive,inactive,inactive,2.73%,inactive,–
COc1ccc(CCC(=O)c2c(O)cc(O[C@@H]3O[C@H](CO)[C@@H](O)[C@H](O)[C@H]3O[C@@H]3O[C@@H](C)[C@H](O)[C@@H](O)[C@H]3O)cc2O)cc1O,inactive,–,inactive,inactive,inactive,inactive,inactive,inactive,inactive,inactive,12.3%,inactive,inactive,inactive,inactive,inactive,inactive,1.69%,inactive,–
C[N+]1(C)CCC(=C(c2ccccc2)c2ccccc2)CC1,inactive,inactive,–,inactive,inactive,inactive,inactive,inactive,inactive,inactive,7.64%,inactive,inactive,inactive,inactive,inactive,inactive,-2% [at 42.5 µM],inactive,–
CC(C)CCCCCCOC(=O)CCCCC(=O)OCCCCCCC(C)C,inactive,inactive,inactive,inactive,inactive,inactive,inactive,inactive,inactive,inactive,0.314%,inactive,inactive,inactive,inactive,inactive,–,–,–,–
CNC(=S)NC,11 µM (active),inactive,–,inactive,inactive,inactive,inactive,inactive,inactive,inactive,–,inactive,inactive,inactive,inactive,54.9 µM (active),–,–,inactive,–
CCCCCCCCSCCO,inactive,inactive,inactive,–,inactive,inactive,inactive,inactive,inactive,inactive,0.336%,inactive,inactive,inactive,43.6 µM (active),43.6 µM (active),inactive,-3.95%,inactive,–
O=C(c1ccc(O)cc1)c1ccc(Cl)cc1,inactive,inactive,inactive,–,inactive,–,inactive,–,25.1 µM (active),inactive,–,–,inactive,inactive,inactive,inactive,–,–,inactive,–
CCCCC(=O)O[C@]1(C(=O)CO)[C@@H](C)C[C@H]2[C@@H]3CCC4=CC(=O)C=C[C@]4(C)[C@@]3(F)[C@@H](O)C[C@@]21C,34.7 µM (active),113 µM (active),inactive,–,–,–,inactive,54.9 µM (active),–,–,–,inactive,inactive,inactive,inactive,inactive,54.5 µM (active),-45.4%,inactive,–
CC1=C(/C=C/C(C)=C\C=C\C(C)=C\C(=O)O)C(C)(C)CCC1,49 µM (active),–,–,inactive,–,–,inactive,49 µM (active),inactive,inactive,-21.3%,–,inactive,–,inactive,–,–,–,inactive,–
CC(C)CCCCCOC(=O)CCCCC(=O)OCCCCCC(C)C,inactive,–,inactive,–,inactive,–,inactive,inactive,inactive,inactive,3.71%,inactive,inactive,inactive,inactive,inactive,inactive,-6.86%,inactive,–
O=C(N/N=C/c1ccc([N+](=O)[O-])o1)c1ccc(O)cc1,inactive,–,–,inactive,–,–,–,–,–,–,–,–,inactive,–,inactive,–,–,–,inactive,–
CCC(Cc1ccccc1)(C(=O)c1ccc(N2CCOCC2)cc1)N(C)C (stereo not given),inactive,–,inactive,–,inactive,–,inactive,–,–,inactive,–,inactive,inactive,inactive,inactive,inactive,17.2 µM (active),-33.5%,inactive,–
COC(=O)[C@@H]1CC2=CC(=O)CC[C@]2(C)[C@@]23O[C@@H]2C[C@@]2(C)[C@@H](CC[C@@]24CCC(=O)O4)[C@H]13,inactive,–,inactive,inactive,inactive,inactive,inactive,inactive,inactive,inactive,1.85%,inactive,inactive,inactive,inactive,inactive,–,–,inactive,–
C(=C\c1ccccc1)/CN1CCN(C(c2ccccc2)c2ccccc2)CC1,inactive,–,–,–,inactive,–,inactive,inactive,–,inactive,–,inactive,inactive,inactive,inactive,–,–,–,inactive,–
CCOC(=O)CC(=O)C(=O)OCC,–,inactive,inactive,–,inactive,49 µM (active),inactive,–,–,inactive,–,inactive,inactive,inactive,inactive,inactive,27.3 µM (active),-57.1%,inactive,43.6 µM (active)
Cc1cc(C(=C2C=CC(=Nc3ccc(S(=O)(=O)O)cc3S(=O)(=O)O)C=C2)c2ccc(Nc3ccc(S(=O)(=O)O)cc3)cc2)ccc1N,inactive,–,–,inactive,inactive,inactive,inactive,inactive,inactive,inactive,–,inactive,inactive,inactive,inactive,inactive,–,–,–,–
Cc1oc(C)c(C(=O)Nc2ccccc2)c1C,inactive,–,inactive,–,inactive,24.5 µM (active),inactive,–,34.7 µM (active),inactive,–,inactive,inactive,inactive,inactive,inactive,17.2 µM (active),-47.2%,inactive,24.5 µM (active)
